# Assay results as given in PubChem BioAssay AID493169 (National Center for Advancing Translational Sciences (NCATS), 2011).
# Records with an inconclusive call do not appear. A call without a number means that no potency is given here. Calls of active or inactive are those of the source. Calls follow the shape of the dose curve; as a rule, active = well fitted inhibition curve with a large enough effect; inconclusive = small, poorly fitted or top-dose-only effect; inactive = flat fitted curve, though single readings scatter.
# Test: CHOP2 Reporter Counterscreen Assay for Inhibitors of Ubiquitin-specific Protease USP2a;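 also: activated enterokinase alone at 50 pM in a cell-free format rather than USP2a or CHOP2; nearly all actives have a fitted effect of over 55% in size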
# Settings: purified enterokinase, fluorogenic substrate, 485/531 nm; series mostly up to 38.3 µM
# Procedure, shortened: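 Fluorescence (485/531 nm) read 10 min after adding 25nM reporter substrate to 50 pM activated EK preincubated 30 min RT with compound; Tris pH 8.0/CaCl2/CHAPS buffer. Data normalized to buffer-alone inhibition; concentration-response curves fitted.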
# Potency is read from the fitted curve at half-maximal effect.
row,SMILES,Potency
1,CCc1cc2cccc(C)c2nc1SCC(=O)N1CCN(C(=O)c2ccco2)CC1,inactive
2,CCC(=O)c1ccc(OCC(=O)NC2CCN(Cc3ccccc3)CC2)cc1,inactive
3,Cn1c(SCc2nc3ccccc3s2)nnc1-c1cccs1,inactive
4,COC(=O)c1ccc(NC(=O)CSC2=Nc3ccccc3C3CC=NN23)cc1 (stereo not given),inactive
5,COc1ccc(-n2c(=S)[nH]c3cc(C(=O)Nc4cc(OC)c(OC)c(OC)c4)ccc3c2=O)c(OC)c1,inactive
6,Cc1ccc([C@H]2C(C(=O)O)=CC[C@@H](c3ccc(Cl)cc3)N2S(=O)(=O)c2ccc(C)cc2)cc1,inactive
7,Cc1ccc(C=Nc2ccccc2C(N)=O)cc1,inactive
8,Cc1n[nH]c(C)c1S(=O)(=O)N1CCCC(C(=O)Nc2nccs2)C1 (stereo not given),inactive
9,Cc1ccc(C(=O)C(=S)N2CCOCC2)cc1,inactive
10,O=C(N/N=C/c1ccc(F)cc1)c1cc(-c2ccco2)nc2ccccc12,2240 nM (active)
11,O=C1OC[C@@H]2CCCN2C(=O)[C@@H](CC(=O)N(CCO)Cc2ccccc2)C/C=C\C[C@@H]1Cc1ccc(F)cc1,inactive
12,C=CC#CC[N+]1(CC#Cc2ccccc2)CCOCC1,2240 nM (active)
13,CCOc1cccc(NC(=O)/C(C#N)=C\c2cn(CC(=O)O)c3ccccc23)c1,inactive
14,COc1ccc(OC)c(Nc2ccc(Nc3cc(OC)ccc3OC)nn2)c1,inactive
15,O=C(CCS(=O)(=O)c1ccc(Br)s1)NC1CCCC1,inactive
16,CC1CCCCN1CCNC(=O)CC1Oc2ccccc2NC1=O (stereo not given),inactive
17,O=C(Nc1cccc(S(=O)(=O)NC2=NCCC2)c1)c1cc(-c2ccco2)nc2ccccc12,1780 nM (active)
18,CCc1c(O)nc(SCC(=O)Nc2ccccc2OC)[nH]c1=O,inactive
19,O=C(N/N=C/c1ccc(-c2ccc(Cl)c(C(=O)O)c2)o1)c1cc2c(ccc3ccccc32)o1,11200 nM (active)
20,Cc1c(C(=O)NCc2c(F)cc(F)cc2F)oc2ccc(S(=O)(=O)N3CCOCC3)cc12,inactive

row,SMILES,Potency
1,c1coc(CNC2CCCCCCC2)c1,inactive
2,O=C(NCCOC(=O)c1ccccc1C(=O)OCCNC(=O)c1cccnc1)c1cccnc1,inactive
3,CSCCC(NC(=O)c1cc(C(C)(C)C)oc1C)C(=O)O (stereo not given),inactive
4,CC(C)n1c(/C=C/[C@H](O)C[C@H](O)CC(=O)O)c(-c2ccc(F)cc2)c2ccccc21,inactive
5,CS(=O)(=O)c1nc(-c2ccc(Br)cc2)cc(-c2ccccc2)c1C#N,inactive
6,O=C(Nc1cnn(Cc2ccccc2)c1)c1nc2ncccn2n1,inactive
7,CCOC(=O)c1c(-c2ccc(C)o2)csc1NC(=O)COC(=O)c1ccc(NC(N)=O)cc1,inactive
8,CCCCCCCCCC[N+](C)(C)CC/C=C1/c2ccccc2Sc2ccc(Cl)cc21,7940 nM (active)
9,O=C(Nn1c(SCc2ccc([N+](=O)[O-])cc2)nc2ccccc2c1=O)c1ccc(F)cc1,inactive
10,C[C@H](CO)N1C[C@H](C)[C@@H](CN(C)S(=O)(=O)c2cn(C)cn2)Oc2ccc(NC(=O)Cn3cnnn3)cc2C1=O,inactive
11,C=CC[C@H](CC(=O)OC(C)(C)C)C(=O)OC[C@@H]1CCCN1C(=O)[C@H](CC=C)CC(=O)N[C@H](CO)Cc1ccccc1,inactive
12,CCOc1ccccc1C(=O)N[C@H](C(=O)Nc1ccc(OC)c(S(=O)(=O)N2CCOCC2)c1)C(C)C,inactive
13,CSC1=NCCN1C(=O)Cc1ccc(F)cc1,inactive
14,O=C(c1ccco1)N1CCN(C(c2cccs2)c2sc3ncnn3c2O)CC1 (stereo not given),inactive
15,O=C(COC(=O)c1c2c(nc3ccccc13)/C(=C/c1ccco1)CC2)NC1CCCC1,2000 nM (active)
16,O=C1Nc2ccc(S(=O)(=O)N3CCCCCC3)c3cccc1c23,inactive
17,COc1ccc(-c2csc(Nc3ccc(S(=O)(=O)Nc4cc(OC)nc(OC)n4)cc3)n2)cc1,inactive
18,CCOc1ccc(NC(=O)c2ccc(NC(=O)COC(=O)c3ccc(NC(=O)CC#N)cc3)cc2)cc1,2820 nM (active)
19,COc1c(/C=C2\SC(=Nc3ccccc3Cl)NC2=O)cccc1[N+](=O)[O-],inactive
20,COc1ccc(Cc2nnc(NC(=O)Cc3cccs3)s2)cc1,1780 nM (active)
